Assay results: PubChem BioAssay (NCATS)
Records with an inconclusive call do not appear. Activity calls are given as the source filed them. Unless noted, calls come from the whole dose curve; as a rule, active = well fitted curve in either direction with a large enough effect (not every such curve was filed as active); inconclusive = small, poorly fitted or top-dose-only effect, or another doubt; inactive = flat fitted curve, though single readings scatter.

Assays:
[1] = biological target: Lysosomal acid glucosylceramidase (Homo sapiens) (UniProt P04062); assay: Glucocerebrosidase-p2 (AID 348; in the data active = potency below about 10 µM; note: potency is the fitted concentration of half-maximal effect); details: purified GBA, blue fluorogenic substrate, 40 min
Procedure, shortened: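 Normal human glucocerebrosidase (0.2 nM) with blue fluorogenic substrate (80 uM final) in citrate/phosphate pH 5.9 with 10mM sodium taurocholate, 0.01% tween-20; 40 min RT, NaOH/glycine stop; fluorescence Ex 365/Em 440; AC50 from a titration from 0.6 nM upwards.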

[2] = AP1 Signaling Pathway (AID 357); details: ME-180 AP-1-bla reporter, EGF-induced, beta-lactamase ratio, 5 h; at 7.69 µM (top of the series) unless noted;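 note: ME-180 reporter cells stimulated with EGF at its EC50 level; % is set by controls: 0 for no effect and ±100 for the full control effect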
Procedure, shortened: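 In this screen, ME-180 cells in Opti-MEM with 0.5% dialyzed FBS received EC50 EGF and compound titrations for 5 h. AP-1 reporter beta-lactamase was detected via CCF4 ratio, giving AC50 for positive and negative modulators.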

[3] = NFAT Signaling Pathway (AID 444); details: Jurkat NFAT-bla M1, carbachol, beta-lactamase ratio, 5 h; at 7.69 µM (top of the series) unless noted;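 note: carbachol stimulus at about its EC50 of 1 µM final; % is set by controls: 0 for no effect and ±100 for the full control effect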
Procedure, shortened: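 Read-out: CCF4 FRET ratio (460 nm/530 nm) after 1 h RT dye loading, used for %activity and AC50 from titration series. Cells: Jurkat NFAT-β-lactamase/M1 line, treated with compound plus 1 uM carbachol for 5 h, 37 °C.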

[4] = Stat Signaling Pathway (AID 446); details: ME-180 (cervical carcinoma) SIE beta-lactamase reporter, IL-6 stimulated, 5 h; at 7.69 µM (top of the series) unless noted;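 note: ME-180 cervical cancer cells given 40 pM IL-6 alongside compound; SIE-controlled beta-lactamase reporter measured as 460/530 nm FRET emission ratio; % is set by controls: 0 for no effect and ±100 for the full control effect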
Procedure, shortened: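 FRET read-out (405 nm excitation, 460/530 nm emission) of a beta-lactamase reporter under a STAT-inducible element in ME-180 cervical carcinoma cells. Cells with compound receive 40 pM IL-6 for 5 h. Values are normalised to AC90 stimulation and AC90 JAK-inhibitor controls.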

[5] = biological target: Glucocorticoid receptor (Homo sapiens) (UniProt P04150); assay: GR-GFP Redistribution (AID 450;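 active = compounds whose dose series gives a full or clear partial fitted curve of increased nuclear translocation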; note: potency is the fitted concentration of half-maximal effect); details: U2OS GR-GFP nuclear translocation, laser cytometry, 2 h
[6] = biological target: Glucocorticoid receptor (Homo sapiens) (UniProt P04150); assay: GR-EFC Redistribution (AID 451; calls by dose curve; note: potency is the fitted concentration of half-maximal effect); details: CHO-K1 GR-EFC translocation, beta-gal luminescence, 2 h
Procedure, shortened: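 Translocation of GR-ED fusion to nuclear EA restores b-gal, read by luminescence after 1 h room-temperature detection. Engineered CHO-K1 biosensor cells, 1,000/well, exposed 2 h at 37 C to titrations up to 46 uM final.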

[7] = biological target: Mitogen-activated protein kinase 10 (Mus musculus) (UniProt Q61831); assay: JNK3 AlphaScreen Assay (AID 530); details: JNK3 lysate, c-Jun phosphorylation; series mostly up to 11.4 µM;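 note: kinase came from lysate of stimulated human HepG2 cells; signal reports phosphorylation of biotinylated GST-cJun 1-79 at Ser73 with 10 µM ATP; % is set by controls: 0 for no effect and ±100 for the full control effect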
Procedure, shortened: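 Kinase buffer: 20 mM Tris-HCl pH 7.6, 10 mM MgCl2, 1 mM DTT, 0.1 mM Na3VO4, 0.01% Tween-20; ATP 10 uM. Substrate biotin-GST-cJun(1-79), enzyme from activated HepG2 lysates. Detection by Ser73 phospho-antibody AlphaScreen.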

[8] = biological target: 3',5'-cyclic-AMP phosphodiesterase 4B (Homo sapiens) (UniProt Q07343); assay: qHTS Assay for Inhibitors of PDE-IV (AID 607; active = well fitted activation curve with a large enough effect in the main read-out, with a control signal flat, not every such curve was filed as active; note: % of control where 0% means no effect); details: HEK293 ACTOne CNG channel cells, membrane potential fluorescence; series mostly up to 22.9 µM
Procedure, shortened: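 Cell-based read-out of cAMP via a modified cyclic nucleotide-gated channel and membrane potential dye (535/590 nm) in HEK293 cells expressing PDE4 endogenously. Compounds tested up to 22.9 uM final; 100 uM RO 20-1724 reference.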

3',5'-cyclic-AMP phosphodiesterase 4B (Homo sapiens), sequence (Q07343 whole entry, looked up): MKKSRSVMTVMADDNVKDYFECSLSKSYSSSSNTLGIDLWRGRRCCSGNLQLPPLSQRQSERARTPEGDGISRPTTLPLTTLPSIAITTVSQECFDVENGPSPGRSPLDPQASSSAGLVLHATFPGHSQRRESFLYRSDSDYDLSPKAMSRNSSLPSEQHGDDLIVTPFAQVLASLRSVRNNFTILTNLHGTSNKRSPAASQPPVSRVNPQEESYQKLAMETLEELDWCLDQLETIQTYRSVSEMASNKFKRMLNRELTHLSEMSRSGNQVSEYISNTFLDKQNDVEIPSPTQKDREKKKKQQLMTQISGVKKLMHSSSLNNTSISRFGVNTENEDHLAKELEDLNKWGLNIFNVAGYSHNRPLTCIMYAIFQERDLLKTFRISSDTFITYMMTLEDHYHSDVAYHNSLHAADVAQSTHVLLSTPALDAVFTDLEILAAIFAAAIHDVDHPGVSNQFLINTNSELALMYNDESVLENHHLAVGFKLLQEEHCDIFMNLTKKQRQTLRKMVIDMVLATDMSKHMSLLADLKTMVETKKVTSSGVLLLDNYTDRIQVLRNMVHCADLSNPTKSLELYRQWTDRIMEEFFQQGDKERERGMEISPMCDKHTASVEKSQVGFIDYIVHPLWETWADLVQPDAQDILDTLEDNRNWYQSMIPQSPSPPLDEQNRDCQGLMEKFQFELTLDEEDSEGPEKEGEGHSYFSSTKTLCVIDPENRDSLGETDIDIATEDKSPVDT
Glucocorticoid receptor (Homo sapiens), sequence (P04150 whole entry, looked up, the tested form may be a part): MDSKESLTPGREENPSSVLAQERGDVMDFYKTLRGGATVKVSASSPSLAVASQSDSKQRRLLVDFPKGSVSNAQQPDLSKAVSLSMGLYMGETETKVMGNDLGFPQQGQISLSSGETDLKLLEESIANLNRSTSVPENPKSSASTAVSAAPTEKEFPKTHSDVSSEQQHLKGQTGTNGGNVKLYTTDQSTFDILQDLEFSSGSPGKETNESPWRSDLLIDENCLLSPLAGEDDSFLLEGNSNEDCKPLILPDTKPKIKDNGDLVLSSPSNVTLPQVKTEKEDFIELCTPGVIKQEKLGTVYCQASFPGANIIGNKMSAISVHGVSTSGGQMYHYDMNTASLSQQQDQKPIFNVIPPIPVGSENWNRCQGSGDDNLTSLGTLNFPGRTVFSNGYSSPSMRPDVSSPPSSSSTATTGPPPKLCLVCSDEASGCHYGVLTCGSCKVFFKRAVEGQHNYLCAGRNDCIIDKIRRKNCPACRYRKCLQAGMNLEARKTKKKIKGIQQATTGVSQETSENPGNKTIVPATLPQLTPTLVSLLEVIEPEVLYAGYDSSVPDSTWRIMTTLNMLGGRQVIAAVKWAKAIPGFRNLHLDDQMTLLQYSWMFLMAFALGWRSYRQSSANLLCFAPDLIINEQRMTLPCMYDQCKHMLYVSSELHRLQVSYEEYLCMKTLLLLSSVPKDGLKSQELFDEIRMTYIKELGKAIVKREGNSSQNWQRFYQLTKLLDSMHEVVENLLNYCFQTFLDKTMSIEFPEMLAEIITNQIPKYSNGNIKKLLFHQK
Lysosomal acid glucosylceramidase (Homo sapiens), sequence (P04062 whole entry, looked up): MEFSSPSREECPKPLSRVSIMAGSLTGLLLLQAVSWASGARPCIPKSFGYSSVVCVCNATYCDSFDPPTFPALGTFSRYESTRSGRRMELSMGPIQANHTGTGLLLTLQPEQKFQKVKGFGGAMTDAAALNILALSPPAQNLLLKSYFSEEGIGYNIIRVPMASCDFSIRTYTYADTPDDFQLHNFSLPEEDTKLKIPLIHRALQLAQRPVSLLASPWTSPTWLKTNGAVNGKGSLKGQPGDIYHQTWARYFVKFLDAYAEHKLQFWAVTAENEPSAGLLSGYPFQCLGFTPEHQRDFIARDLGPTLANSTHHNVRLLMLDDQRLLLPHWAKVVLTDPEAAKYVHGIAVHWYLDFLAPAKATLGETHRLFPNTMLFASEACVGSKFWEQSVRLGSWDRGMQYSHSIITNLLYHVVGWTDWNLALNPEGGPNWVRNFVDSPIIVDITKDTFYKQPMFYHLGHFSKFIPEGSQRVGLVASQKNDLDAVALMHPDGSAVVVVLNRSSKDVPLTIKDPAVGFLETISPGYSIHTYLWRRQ

CC(=O)CSCc1ccccn1
inactive: Potency [1] > 11.4 µM | activity change, negative = inhibition [2] 4.51% | activity change, negative = inhibition [3] -1.92% | activity, negative = inhibition [4] -2.34% | Potency [5] > 46 µM | Potency [6] > 9.22 µM | Potency [7] | Potency [8]

C[N+](C)(C)c1ncnc2c1ncn2[C@@H]1C[C@H](O)[C@@H](CO)O1
inactive: Potency [1] > 11.4 µM | activity change, negative = inhibition [2] 2.41% | activity change, negative = inhibition [3] 9.78% | activity, negative = inhibition [4] 3.06% | Potency [5] > 46 µM | Potency [6] > 9.22 µM | Potency [7] | Potency [8]

CC(=O)c1ccc(O)c(CN(C2CCCCC2)C2CCCCC2)c1O
inactive: Potency [1] > 11.4 µM | activity change, negative = inhibition [2] -2.68% | activity change, negative = inhibition [3] 16% | activity, negative = inhibition [4] -1.55% | Potency [5] > 46 µM | Potency [6] > 9.22 µM | Potency [7] | Potency [8]

O=C(O)/C(Cc1ccc([N+](=O)[O-])cc1)=N/O
inactive: Potency [1] > 11.4 µM | activity change, negative = inhibition [2] 3.45% | activity change, negative = inhibition [3] -0.295% | activity, negative = inhibition [4] 7.71% | Potency [5] > 46 µM | Potency [6] > 9.22 µM | Potency [7] | Potency [8]

c1nnc(NCNc2nncs2)s1
inactive: Potency [1] > 11.4 µM | activity change, negative = inhibition [2] 12.8% | activity change, negative = inhibition [3] 7.13% | activity, negative = inhibition [4] -7.18% | Potency [5] > 46 µM | Potency [6] > 9.22 µM | Potency [7] | Potency [8]

O=C(O)C/C=C\CC(=O)O
inactive: Potency [1] > 11.4 µM | activity change, negative = inhibition [2] -4.27% | activity change, negative = inhibition [3] 2.57% | activity, negative = inhibition [4] 1.96% | Potency [5] > 46 µM | Potency [6] > 9.22 µM | Potency [7] | Potency [8]

O=C1c2ccccc2C(=O)N1C1(C(=O)NC2(C(=O)O)CCCC2)CCCC1
inactive: Potency [1] > 11.4 µM | activity change, negative = inhibition [2] 0.0237% | activity change, negative = inhibition [3] 10.1% | activity, negative = inhibition [4] 0.797% | Potency [5] > 46 µM | Potency [6] > 9.22 µM | Potency [7] | Potency [8]

CN1[C@@H](c2ccccc2)CC(=NO)C[C@H]1c1ccccc1
inactive: Potency [1] > 11.4 µM | activity change, negative = inhibition [2] 0.163% | activity change, negative = inhibition [3] -20.1% | activity, negative = inhibition [4] 5.8% | Potency [5] > 46 µM | Potency [6] > 9.22 µM | Potency [7] | Potency [8]

O=C(O)c1cccc(C[C@H](Br)C(=O)O)c1
inactive: Potency [1] > 11.4 µM | activity change, negative = inhibition [2] 3.81% | activity change, negative = inhibition [3] 14.3% | activity, negative = inhibition [4] 9.47% | Potency [5] > 46 µM | Potency [6] > 9.22 µM | Potency [7] | Potency [8]

[Cu].[NH-][C@H](CC(=O)O)C(=O)O.[NH-][C@H](CC(=O)O)C(=O)O
inactive: Potency [1] > 11.4 µM | activity change, negative = inhibition [2] 5.72% | activity change, negative = inhibition [3] 8.79% | activity, negative = inhibition [4] 13.3% | Potency [5] > 46 µM | Potency [6] > 9.22 µM | Potency [7] | Potency [8]

O=C(O)CSc1ccccc1C(=O)O
inactive: Potency [1] > 11.4 µM | activity change, negative = inhibition [2] 9.97% | activity change, negative = inhibition [3] -5.26% | activity, negative = inhibition [4] -2.73% | Potency [5] > 46 µM | Potency [6] > 9.22 µM | Potency [7] | Potency [8]

CC(CO)(CO)Nc1ncnc2ccccc12
inactive: Potency [1] > 11.4 µM | activity change, negative = inhibition [2] 4.46% | activity change, negative = inhibition [3] 9.62% | activity, negative = inhibition [4] 12.4% | Potency [5] > 46 µM | Potency [6] > 9.22 µM | Potency [7] | Potency [8]

CCCc1cc(COC)c(C#N)c(=O)[nH]1
inactive: Potency [1] > 11.4 µM | activity change, negative = inhibition [2] 1.77% | activity change, negative = inhibition [3] -2.55% | activity, negative = inhibition [4] 3.43% | Potency [5] > 46 µM | Potency [6] > 9.22 µM | Potency [7] | Potency [8]

Cc1cc(O)c(C(C)C)cc1CN1CCCCC1
inactive: Potency [1] > 11.4 µM | activity change, negative = inhibition [2] 10.4% | activity change, negative = inhibition [3] -29.6% | activity, negative = inhibition [4] 5.31% | Potency [5] > 46 µM | Potency [6] > 9.22 µM | Potency [7] | Potency [8]

O=C(O)CCn1cnc2c(=S)nc[nH]c21
inactive: Potency [1] > 11.4 µM | activity change, negative = inhibition [2] -2.08% | activity change, negative = inhibition [3] 1.47% | activity, negative = inhibition [4] -0.455% | Potency [5] > 46 µM | Potency [6] > 9.22 µM | Potency [7] | Potency [8]

O=C(Nc1c[nH]c(=O)[nH]c1=O)Oc1ccccc1
inactive: Potency [1] > 11.4 µM | activity change, negative = inhibition [2] 1.22% | activity change, negative = inhibition [3] 2.28% | activity, negative = inhibition [4] -1.82% | Potency [5] > 46 µM | Potency [6] > 9.22 µM | Potency [7] | Potency [8]

O=C(c1nc2ccc([N+](=O)[O-])cc2[nH]c1=O)[C@@H](O)c1ccc2c(c1)OCO2
inactive: Potency [1] > 11.4 µM | activity change, negative = inhibition [2] -1.57% | activity change, negative = inhibition [3] 2.9% | activity, negative = inhibition [4] 12.9% | Potency [5] > 46 µM | Potency [6] > 9.22 µM | Potency [7] | Potency [8]
